Hits are enriched below; roughly 16% of the tested compounds scored in any of these assays.
uPA generation – qHTS for Inhibitors of Cell Surface uPA Generation; cell surface uPA generation assay, qHTS; AID 540303, 2011; Potency, µM (highest dose often 38.3 µM), usual class: inhibitors; 330,000 tested, 0.31% active; active means well fitted inhibition curve with a large enough effect; inconclusive means small, poorly fitted or top-dose-only effect; inactive means no such curve, though single readings can be large or run the other way; tested in mouse RAW 264.7 cells; further: nearly all actives have a fitted effect of over 55% in size
TDP1 cell CPT – qHTS for Inhibitors of human tyrosyl-DNA phosphodiesterase 1 (TDP1): qHTS in cells in presence of CPT | chicken DT40 Tdp1-/-;hTDP1 cells + 20 nM CPT, ATP luminescence, 48 h | Potency, µM (highest dose often 46.2 µM), most hits filed as inhibitors | 420,000 tested, 12% active | AID 686979, 2013; further: nearly all actives have a fitted effect of over 55% in size
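Chicken DT40 Tdp1-/- cells stably complemented with human TDP1 were seeded at 400 cells/well in medium containing 20 nM camptothecin, exposed to pin-transferred compounds, and grown at 37 °C for at least 48 hr. Viability was read as ATP luminescence.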
TDP1 block – qHTS Assay for Inhibitors of Tyrosyl-DNA Phosphodiesterase (TDP1). recombinant TDP1, AlphaScreen DNA substrate cleavage. 350,000 tested, 0.28% active. Potency, µM (series often up to 130 µM), usual class: inhibitors; further: nearly all actives have a fitted effect of over 40% in size
Target sequence (Q9NUW8 whole entry, looked up): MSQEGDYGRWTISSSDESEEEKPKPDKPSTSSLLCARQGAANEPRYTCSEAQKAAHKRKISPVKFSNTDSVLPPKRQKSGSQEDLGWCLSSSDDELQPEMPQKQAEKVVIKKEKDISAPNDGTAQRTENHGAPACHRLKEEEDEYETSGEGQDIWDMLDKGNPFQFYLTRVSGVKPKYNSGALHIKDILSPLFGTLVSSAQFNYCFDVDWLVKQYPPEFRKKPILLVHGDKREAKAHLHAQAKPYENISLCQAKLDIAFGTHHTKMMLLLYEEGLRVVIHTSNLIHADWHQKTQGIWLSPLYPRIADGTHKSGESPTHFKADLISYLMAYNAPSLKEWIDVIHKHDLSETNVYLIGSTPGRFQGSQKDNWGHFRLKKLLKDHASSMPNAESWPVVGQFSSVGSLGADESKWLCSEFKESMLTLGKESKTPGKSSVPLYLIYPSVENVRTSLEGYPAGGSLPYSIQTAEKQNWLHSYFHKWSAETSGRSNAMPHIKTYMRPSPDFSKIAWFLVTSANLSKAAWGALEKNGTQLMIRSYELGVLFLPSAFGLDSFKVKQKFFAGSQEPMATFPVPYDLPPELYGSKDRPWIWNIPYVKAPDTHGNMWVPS
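Recombinant E. coli-expressed Tdp1 (1 nM) preincubated with compound 15 min at RT, then 5'-biotin/3'-phosphotyrosine-FITC DNA substrate (15 nM) added for 5 min. AlphaScreen beads (10 ug/ml) added, 10 min RT; tyrosine-FITC cleavage read as signal loss.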
TDP1 cell noCPT – qHTS for Inhibitors of human tyrosyl-DNA phosphodiesterase 1 (TDP1): qHTS in cells in absence of CPT; DT40 Tdp1-/- hTDP1 cells, no CPT, ATP luminescence, 48 h; Potency, µM (top dose mostly 46.2 µM), hits mostly inhibitors; 420,000 tested, 15% active; AID 686978, 2013; further: nearly all actives have a fitted effect of over 55% in size
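Compound effects on proliferation are scored in DT40 Tdp1-/-;hTDP1 cells in the absence of CPT. ATP levels (CellTiter-Glo luminescence) are recorded after a ≥48 hr, 37 °C incubation.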
miR-21 reporter – qHTS Assay for Modulators of miRNAs and/orActivators of miR-21. HeLa miR-21 FLuc reporter, luciferase, 48 h. Potency, µM (highest dose often 38.3 µM), usual class: activators. 340,000 tested, under 10 active;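 further: miR-21 action dims this reporter so a rising signal means less miR-21 action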
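Luminescence from a firefly luciferase reporter carrying a miR-21 binding site downstream, stably expressed under a CMV promoter in HeLa cells that make miR-21 endogenously, reports miRNA modulation after 48 h compound exposure up to approximately 40uM final.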
Numbers stand for hits; ! = repeats disagree. Unless noted, the call rests on the fitted dose curve; in most records, active means well fitted curve in the direction sought with a large enough effect; inconclusive means small, poorly fitted or top-dose-only effect, or another doubt; inactive means no such curve, though single readings can be large; an effect the other way counts as inactive or inconclusive.

How did COc1cccc(CNC(=O)CN2C(=O)N(c3c(C)cccc3C)S(=O)(=O)c3ccccc32)c1OC do in these assays?
TDP1 cell CPT: 16µM; TDP1 block: inactive; TDP1 cell noCPT: 16µM; miR-21 reporter: inactive

How did Cc1noc(C)c1COc1cccc(C(=O)OC(C)C(=O)Nc2ccc3c(c2)OCO3)c1 (stereo not given) do in these assays?
uPA generation: inconclusive; TDP1 cell CPT: 1µM; TDP1 block: inactive; TDP1 cell noCPT: 0.82µM; miR-21 reporter: inactive

How did COc1cccc(CNC(=O)CN2C(=O)N(c3cc(C)ccc3C)S(=O)(=O)c3ccccc32)c1OC do in these assays?
TDP1 cell CPT: 13µM; TDP1 block: inactive; TDP1 cell noCPT: 23µM; miR-21 reporter: inactive

How did Cc1cc2[nH]c3ccccc3c2c(C)n1 do in these assays?
uPA generation: inactive; TDP1 cell CPT: inconclusive; TDP1 block: inactive; TDP1 cell noCPT: 16.4µM; miR-21 reporter: inactive

What do the screens show for `C[C@H](NC(=O)c1nc[nH]c1C(=O)NCC(=O)OC(C)(C)C)C(=O)OC(C)(C)C`?
uPA generation: inactive; TDP1 cell CPT: inconclusive; TDP1 block: inactive; TDP1 cell noCPT: inconclusive; miR-21 reporter: inactive

What do the screens show for `CCC(C)c1ccccc1OCC(=O)Nc1ccc(S(=O)(=O)Nc2cc(C)on2)cc1` (stereo not given)?
TDP1 cell CPT: inactive; TDP1 block: inactive; TDP1 cell noCPT: inactive; miR-21 reporter: inactive

What do the screens show for `CCOc1ccc(-n2c(C)nc3cc(C(=O)NCc4ccc5c(c4)OCO5)ccc32)cc1`?
uPA generation: inactive; TDP1 cell CPT: inconclusive; TDP1 block: inactive; TDP1 cell noCPT: inconclusive; miR-21 reporter: inactive

What do the screens show for `CC(NS(=O)(=O)c1ccc(Br)cc1)C(=O)Nc1nc2ccccc2[nH]1` (stereo not given)?
uPA generation: inactive; TDP1 cell CPT: inconclusive; TDP1 block: inactive; TDP1 cell noCPT: inconclusive

How did CN(C)CCNC(=O)c1coc(=O)c(Br)c1 do in these assays?
uPA generation: inactive; TDP1 cell CPT: 2.3µM; TDP1 block: inactive; TDP1 cell noCPT: 5.8µM; miR-21 reporter: inactive

How did O=C(O)c1ccccc1C(=O)Nc1ccc(Oc2ccccc2)cc1 do in these assays?
uPA generation: inactive; TDP1 cell CPT: inactive; TDP1 block: inactive; TDP1 cell noCPT: inactive; miR-21 reporter: inactive

Results for O=C(O)CCN1CCc2ccccc2C1c1ccncc1 (stereo not given) ?
uPA generation: inactive; TDP1 cell CPT: inactive; TDP1 block: inactive; TDP1 cell noCPT: inactive; miR-21 reporter: inactive

How did CCC(=O)NC(=S)Nc1ccc(NC(=O)COc2ccc(Cl)c(C)c2)cc1 do in these assays?
uPA generation: inactive; TDP1 cell CPT: 13µM; TDP1 block: inactive; TDP1 cell noCPT: 16µM; miR-21 reporter: inactive

Results for COc1ccc2c(c1)Sc1ccccc1N2 ?
uPA generation: inactive; TDP1 cell CPT: inconclusive; TDP1 block: inactive; TDP1 cell noCPT: 16µM; miR-21 reporter: inactive

Results for Cc1ccc2cc3cc(C(=O)Nc4ccc(F)cc4Cl)oc3nc2c1 ?
TDP1 cell CPT: inconclusive; TDP1 block: inactive; TDP1 cell noCPT: inconclusive; miR-21 reporter: inactive

How did O=c1[nH]c(N2CCOCC2)cc2ccccc12 do in these assays?
uPA generation: inactive; TDP1 cell CPT: inactive; TDP1 cell noCPT: inactive

How did CC(C)c1ccc(Nc2nc3c(S(=O)(=O)c4ccc(Br)cc4)nnn3c3ccsc23)cc1 do in these assays?
TDP1 cell CPT: inconclusive; TDP1 block: inactive; TDP1 cell noCPT: inconclusive; miR-21 reporter: inactive

Results for O=C(CCCN1C(=O)c2ccccc2C1=O)NCc1ccc(F)cc1 ?
uPA generation: inactive; TDP1 cell CPT: inactive; TDP1 cell noCPT: inactive; miR-21 reporter: inactive

Results for COc1ccc(CC(=O)NCc2cccc(Cl)c2)cc1S(=O)(=O)N1CCOCC1 ?
TDP1 cell CPT: inactive; TDP1 cell noCPT: inconclusive

Results for COc1cc2c(cc1OC)C1=NC(=O)CN1C(SCc1ccccc1)=N2 ?
uPA generation: inactive; TDP1 cell CPT: 18.4µM; TDP1 block: inactive; TDP1 cell noCPT: 9.2µM; miR-21 reporter: inactive

What do the screens show for `COc1cccc(OCc2nc3ccccc3n2Cc2ccccc2)c1`?
TDP1 cell CPT: inconclusive; TDP1 block: inactive; TDP1 cell noCPT: 18µM; miR-21 reporter: inactive

Results for O=C(N/N=C/c1cc([N+](=O)[O-])ccc1O)c1cc(-c2ccccc2)nc2ccccc12 ?
uPA generation: inactive; TDP1 cell CPT: 5.8µM; TDP1 block: inactive; TDP1 cell noCPT: 5.8µM; miR-21 reporter: inactive

Results for CNC(=O)N1c2ccccc2NC(=O)CC1C (stereo not given) ?
uPA generation: inactive; TDP1 cell CPT: inactive; TDP1 block: inactive; TDP1 cell noCPT: inactive; miR-21 reporter: inactive

What do the screens show for `COc1cccc(CNC(=O)c2sc3nc(C)cc(C)c3c2-n2cccc2)c1OC`?
TDP1 cell CPT: 23.1µM; TDP1 block: inactive; TDP1 cell noCPT: inconclusive; miR-21 reporter: inactive

What do the screens show for `O=C(c1ccccc1)N(Cc1ccc2c(c1)OCO2)Cc1nc2ccccc2c(=O)[nH]1`?
uPA generation: inactive; TDP1 cell CPT: inactive; TDP1 block: inactive; TDP1 cell noCPT: inconclusive; miR-21 reporter: inactive

How did O=C(C1CCCO1)N1CCN(c2c3c(nc4cc(-c5ccc(F)cc5)nn24)CCC3)CC1 (stereo not given) do in these assays?
uPA generation: inactive; TDP1 cell CPT: inconclusive; TDP1 block: inactive; TDP1 cell noCPT: 16µM; miR-21 reporter: inactive

Results for COc1ccc(-c2cc(C(=O)NCCc3ccccc3)c3c(-c4ccccc4)[nH]nc3n2)cc1OC ?
TDP1 cell CPT: 16µM; TDP1 block: inactive; TDP1 cell noCPT: inconclusive; miR-21 reporter: inactive

Results for Cc1cc2nc(-c3ccc(SCc4ccc(C(=O)O)cc4)nc3)[nH]c2cc1C ?
uPA generation: inactive; TDP1 cell CPT: inconclusive; TDP1 block: 22.4µM; TDP1 cell noCPT: inconclusive; miR-21 reporter: inactive

Assay outcomes: PubChem, National Center for Advancing Translational Sciences (NCATS)
